PubChem BioAssay (EPA / NIEHS)
Activity calls are given as the source filed them. Rule for the calls: active = hit-call score of the fitted dose curve at least 0.9, where 1 is the maximum; inactive = score below 0.9.

Read-out: CYP3A5 (gene 1577)
Assay: LTEA_HepaRG_CYP3A5: Life Technologies and Expression Analysis (LTEA) Assay for CYP3A5 using HepaRG (AID 2283493)
Conditions: mRNA level, 48 h; actives raise or lower the signal
Protocol: LTEA_HepaRG is a cell based, multiplexed-readout assay that uses HepaRG, a human liver cell line, with measurements taken at 48 hours after chemical dosing on a 96-well plate.LTEA_HepaRG_CYP3A5 is one of 102 assay component(s) measured in the LTEA HepaRG cell culture assay. It is a marker of NR mediated metabolism.Data from the assay component LTEA_HepaRG_CYP3A5 was analyzed into 1 endpoint. This assay endpoint, LTEA_HepaRG_CYP3A5, was analyzed with bidirectional fitting relative to DMSO as the negative control and baseline of activity. Using a type of inducible reporter, measures of mRNA induction for gain or loss-of-signal activity can be used to understand regulation of transcription factor activity. To generalize the intended target to other relatable targets, this assay endpoint is annotated to the cyp intended target family, where the subfamily is xenobiotic metabolism.
A total of 1060 chemcials from the ToxCast library were tested in eight-point concentration-response experiments. Cell culture and cytotoxicity assays were conducted at Thermo Fisher Scientific's Custom Services facility (Madison, WI). A single lot of human HepaRG cells (Thermo Fisher Scientific, Frederick, MD) was used for the cell culture experiments. 96-well format collagen type I coated plates of human HepaRG cells were prepared using established methods. Briefly, cryopreserved HepaRG cells were thawed, plated at a density of approximately 100,000 cells/well in HepaRG Thaw, Plate, and General Purpose media (HPRG770, Thermo Fisher Scientific), and incubated for 48 hours. 0.5% DMSO was selected as vehicle control to balance the requisite need of DMSO in HepaRG cultures to maintain differentiation (for example, baseline metabolism, proportions of hepatocytes vs. cholangiocytes), while enabling further hepatic receptor pathway activation (for example, PXR and CAR) in response to chemical exposure. 48 hours after plating, the culture medium was replaced with HepaRG Serum-Free Incudtion Media. Cells were exposed to each test chemical in duplicate and maintained in CO2 incubators for another 48 hours. Chemical plates were thawed to room temperature and 200x concentrations of treatment groups were prepared. 8-point conentration-reponse curves were made with the highest exposure at 100 uM, followed by half-log dilutions, all in 0.5% DMSO. Each test plate contained variouse controls, induction positive controls (1mM phenobarbital), cytotoxicity positive controls ([…] aflatoxin B1), vehicle controls (0.5% DMSO), and total lysis controls (0.5% DMSO). Cell morphology images were taken using an Essen IncuCyte FLR automated microscope, with six 96-well plates imaged in about 24 minutes. Images were captured and exported and JPEG files. Spent culture media was transfered to black-well plates for the LDH assay, and remaining media was sorted at -80 C for later use. Cells were treated with RLT buffer and frozen until shipped for gene expression analysis. Total RNA was isolated from the cell suspension in 75 uL of Buffer RLT (Qiagen, Germantown, MD 20874) by Quintiles/Expression Analysis (Durham, NC) using a custom isolation procedure. Total RNA from each plate well was transferred to a preamplification plate. Fluidigm's 96.96 Dynamic ArrayTM (Fluidigm, Amsterdam, the Netherlands) technology was used for gene expression analyses by quantitative reverse transcription polymerase chain reaction (qRT-PCR, performed by Quintiles/Expression Analysis, Durham, NC)89. Standard TaqManTM Assays (Applied Biosystems/ThermoFisher Scientific, Foster City, CA) were used to assess the expression of 93 genes selected based on their selectivity and sensitivity to important hepatic receptors known to be modulated by environmental chemicals; importance in human hepatocyte functionality; and hepatotoxicity. […]

SMILES	outcome	AC50
CC(=O)Oc1ccccc1C(=O)O	inactive	–
O=C(O)Cc1ccccc1Nc1c(Cl)cccc1Cl	inactive	–
CN1CCN(Cc2cc(-c3ccc4[nH]c(=O)oc4c3)co2)[C@@H](c2ccc(F)cc2)C1	inactive	–
CCCCCCCCCCCCCO	inactive	–
Cc1cc(NC(=O)C(=O)O)cc(C)c1Oc1ccc(O)c2c1CCC2	–	0.0973 µM (active)
CC(=O)C(C)=CC1C(C)=CCCC1(C)C (stereo not given)	inactive	–
O=c1c(O)c(-c2ccc(O)c(O)c2)oc2cc(O)cc(O)c12	inactive	–
CCOC(=O)CCC(=O)OCC	inactive	–
Cc1nc(-c2ccc3c(c2)CCN(CCC2CCC(NC(=O)/C=C/c4ccc(F)cc4)CC2)CC3)no1 (stereo not given)	inactive	–
Cc1c(C(=O)O)c(O)cc2c1C(=O)c1c(O)c([C@@H]3O[C@H](CO)[C@@H](O)[C@H](O)[C@H]3O)c(O)c(O)c1C2=O	inactive	–
CC1(C)NC(=O)NC1=O	inactive	–
O=C(N[C@@H](Cc1ccccc1)[C@@H](O)C(=O)N1C[C@@H](O)[C@@H](O)C1)c1cc2cc(Cl)ccc2[nH]1	inactive	–
COc1ccc2c(c1)c(CC(=O)O)c(C)n2C(=O)c1ccc(Cl)cc1	inactive	–
CCCCCCCCCCCC(=O)OC	inactive	–
Clc1cc(Cl)c(Cl)cc1Cl	inactive	–
NC(=O)Cn1c(=O)cc(CCN2CCN(c3nccc4sccc34)CC2)c2ccc(F)cc21	inactive	–
Cc1ccc(Cl)cc1	inactive	–
Cc1cc(=O)[nH]c(=S)[nH]1	inactive	–
O=C(OCCCCCOC(=O)c1ccccc1)c1ccccc1	inactive	–
CCCCCCCCCCO	inactive	–

SMILES	outcome	AC50
O=C(O)CCCCC(=O)O	inactive	–
NCCO	inactive	–
NCC1(Cc2noc(=O)[nH]2)CCCCC1	inactive	–
CCCCOC(=O)CCCCCCCCC(=O)OCCCC	inactive	–
C=CCOC(=O)c1ccccc1C(=O)OCC=C	inactive	–
FC(F)(F)C(F)(F)C(F)(F)C(F)(F)C(F)(F)C(F)(F)CCI	inactive	–
Cc1ccc(C)c(C)c1	inactive	–
CCc1c(C(=O)NN2CCCCC2)nn(-c2ccc(Cl)cc2Cl)c1-c1ccc(Br)cc1	–	50 µM (active)
COc1ccc(C)cc1N	inactive	–
CCCCCCCC=O	inactive	–
C[Si]1(C)O[Si](C)(C)O[Si](C)(C)O[Si](C)(C)O1	inactive	–
CCOc1ccc2c(c1)C(C)=CC(C)(C)N2	inactive	–
CCCCN(CCCC)CCCC	inactive	–
CCNc1cccc(C)c1	inactive	–
Cc1cccc(Nc2cc(Cl)nc(SCC(=O)O)n2)c1C	inactive	–
CC(C)c1ccc(C(=O)N=C(N)N)cc1S(C)(=O)=O	inactive	–
CC=Cc1ccc(O)c(OC)c1	inactive	–
OC[C@@H](O)[C@@H](O)[C@H](O)[C@H](O)CO	inactive	–
CCCCCCC(=O)OCC	inactive	–
CN[C@H]1CC[C@@H](c2ccc(Cl)c(Cl)c2)c2ccc(S(N)(=O)=O)cc21	inactive	–
